Results filed as inconclusive are left out. Activity calls are given as the source filed them. Unless noted, the call rests on the fitted dose curve; in most records, active means well fitted curve in the direction sought with a large enough effect in the repeat runs; inconclusive means weak or mixed curves; inactive means no such curve, though single readings can be large; an effect the other way counts as inactive or inconclusive.
Legend:
[1] = molecular target: Progesterone receptor (Homo sapiens) (UniProt P06401); assay: qHTS assay to identify small molecule agonists of the progesterone receptor (PR) signaling pathway (AID 1346784; calls by dose curve; further: nearly all actives have a fitted effect of over 30% in size)
Procedure, shortened: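 PR-UAS-bla HEK 293T cells carrying a UAS-driven beta-lactamase reporter were seeded in medium with 2% charcoal-stripped FBS, preincubated 6 hr at 37C, then exposed to compounds in DMSO for 16 hr; agonism was read by LiveBLAzer B/G FRET fluorescence.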

[2] = molecular target: Progesterone receptor (Homo sapiens) (UniProt P06401); assay: qHTS assay to identify small molecule antagonists of the progesterone receptor (PR) signaling pathway (AID 1346795; active means well fitted inhibition curve with a large enough effect in the signal ratio in the repeat runs, not every such curve was filed as active; the % refers to the signal ratio)
Procedure, shortened: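 PR-UAS-bla HEK293T cells carrying a UAS-driven beta-lactamase reporter were plated in medium with 2% charcoal-stripped FBS and rested 6 hr at 37C. Compounds were added with 1 nM R5020 (final) for 16 hr, then FRET substrate loaded 2 hr at room temperature.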

[3] = qHTS assay to identify small molecule antagonists of the progesterone receptor (PR) signaling pathway - cell viability counter screen (AID 1346798); further: series mostly up to about 92 µM; nearly all actives have a fitted effect of over 50% in size
Procedure, shortened: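 PR-UAS-bla HEK293T cells in medium with 2% charcoal-stripped FBS were treated with compounds plus R5020 for 16 hr at 37C. Cell viability was then read by CellTiter-Glo luminescence after 30 min at room temperature in the same wells.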

[4] = qHTS assay to identify small molecule agonists of the progesterone receptor (PR) signaling pathway - cell viability counter screen (AID 1346799; calls by dose curve; further: nearly all actives have a fitted effect of over 45% in size)
Procedure, shortened: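 PR-UAS-bla HEK293T cells, 3,000 per well in medium with 2% charcoal-stripped FBS, were preincubated 6 hr at 37C, then exposed to compounds for 16 hr; viability was read as CellTiter-Glo luminescence after 30 min at room temperature.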

[5] = qHTS assay to identify small molecule antagonists of the TGF-beta/Smad signaling pathway - cell viability counter screen (AID 1346824); further: nearly all actives have a fitted effect of over 50% in size
Procedure, shortened: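 Cytotoxicity counter-screen run in the same wells as the beta-lactamase Smad reporter read: CellTiter-Glo luminescence after 30 min at room temperature. HEK 293T SBE-bla cells had 5 hr compound exposure at 37 C with TGF-beta1 (0.25 ng/mL stock).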

[6] = qHTS assay to identify small molecule agonists of the TGF-beta/Smad signaling pathway - cell viability counter screen (AID 1346829); further: top concentration of the series differs between compounds; nearly all actives have a fitted effect of over 45% in size
Procedure, shortened: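 In parallel with the Smad reporter read, viability of HEK 293T cells stably carrying SBE-bla is quantified by ATP luminescence following 5 hr compound treatment.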

[7] = qHTS assay to identify small molecule agonists of the TGF-beta/Smad signaling pathway (AID 1346859; active means well fitted activation curve with a large enough effect in the signal ratio in the repeat runs, not every such curve was filed as active; the % refers to the signal ratio; further: series mostly up to about 77 µM)
Procedure, shortened: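 HEK 293T cells stably carrying a beta-lactamase reporter driven by the Smad binding element were seeded overnight, exposed to DMSO-dissolved compounds for 5 hr at 37 C, 5% CO2, then loaded with FRET substrate for 2 hr at room temperature.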

[8] = molecular target: Thyrotropin-releasing hormone receptor (Homo sapiens) (UniProt P34981); assay: qHTS assay to identify small molecule antagonists of the thyrotropin-releasing hormone receptor (TRHR) signaling pathway (AID 1346877; active means well fitted inhibition curve with a large enough effect in the repeat runs, not every such curve was filed as active; further: series mostly up to about 51 µM)
Procedure, shortened: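 TRHR-expressing HEK293 cells were seeded, cultured 18 h at 37 °C, then loaded with calcium dye for 2 h. Compounds were pre-incubated 5 min at room temperature before 1 nM TRH (final) was added, and kinetic fluorescence was recorded for 3 min.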

[9] = molecular target: Thyrotropin-releasing hormone receptor (Homo sapiens) (UniProt P34981); assay: qHTS assay to identify small molecule agonists of the thyrotropin-releasing hormone receptor (TRHR) signaling pathway (AID 1346891; calls by dose curve; further: series mostly up to about 58 µM)
Procedure, shortened: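 TRHR-expressing HEK293 cells were plated 18 h at 37 °C/5% CO2, loaded with calcium dye 2 h at 37 °C, then given compound in DMSO; fluorescence was read kinetically for 3 min at 1 s intervals.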

[10] = Human pregnane X receptor (PXR) small molecule agonists, qHTS cell viability counter screen (AID 1346977); further: nearly all actives have a fitted effect of over 50% in size
Procedure, shortened: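 PXR-Luc HepG2 cells in medium with 5% charcoal-stripped FBS were pre-incubated 5hr, then exposed to compounds for 24hr at 37C. Viability was read in the same wells by CellTiter-Fluor fluorescence, reagent added after 23hr with a 1hr incubation.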

[11] = Caspase-3/7 induction in HepG2 cells by small molecules, qHTS assay (AID 1346978); further: nearly all actives have a fitted effect of over 15% in size
Procedure, shortened: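 Caspase-3/7 induction was measured by Caspase-Glo 3/7 luminescence (30 min, room temperature) after a 17 hr compound exposure of wild-type HepG2 cells seeded at 2,000 per well and pre-incubated 5 hr.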

[12] = Caspase-3/7 induction in CHO-K1 cells by small molecules, qHTS assay (AID 1346980); further: nearly all actives have a fitted effect of over 15% in size
Procedure, shortened: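 Luminescent Caspase-Glo 3/7 read (30min, room temperature) quantified apoptosis induction. Cells were wild-type CHO-K1, treated with compound for 17hr at 37 C and 5% CO2.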

[13] = Caspase-3/7 induction in HepG2 cells by small molecules, qHTS cell viability counter screen (AID 1346981); further: series mostly up to about 92 µM; nearly all actives have a fitted effect of over 30% in size
Procedure, shortened: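 Wild-type HepG2 cells (2,000/well) were allowed to settle for 5 hr at 37 C, 5% CO2, then dosed with compounds in DMSO by pin transfer. After 16 hr at 37 C, CellTiter-Fluor was added and fluorescence read 1 hr later.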

[14] = molecular target: Acetylcholinesterase (Homo sapiens) (UniProt P22303); assay: Acetylcholinesterase (AChE) small molecule antagonists: colormetric cell-based qHTS assay (AID 1347395; calls by dose curve; further: nearly all actives have a fitted effect of over 30% in size)
Procedure, shortened: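 SH-SY5Y cells, plated overnight at 37 C, were exposed to compounds for 30 min at 37 C and 5% CO2. Acetylthiocholine plus DTNB was then added, and thiocholine from endogenous AChE was quantified colorimetrically after 90 min at 37 C.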

[15] = qHTS assay to identify small molecule agonists of the estrogen receptor alpha (ER-alpha) signaling pathway in the presence of an antagonist - cell viability counter screen (AID 1259386);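 further: series mostly up to about 92 µM; cells exposed to compounds for 22 h at 37 °C before the viability read; nearly all actives have a fitted effect of over 30% in size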
Procedure, shortened: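 VM7Luc4E2 cells (endogenous full-length ER-alpha, 4×ERE-luciferase) were held 5 days in phenol red-free medium with 10% charcoal-stripped FBS, plated, then given 10.0nM ICI-182,780 and compounds at 15 concentrations for 22hr at 37C; viability read by CellTiter-Fluor fluorescence.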

[16] = Caspase-3/7 induction in CHO-K1 cells by small molecules, qHTS cell viability counter screen (AID 1346979); further: nearly all actives have a fitted effect of over 35% in size
Procedure, shortened: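 Wild-type CHO-K1 cells were seeded at 1,500 per well, rested 5hr at 37 C, then exposed to compounds in DMSO. After 16hr, CellTiter-Fluor reagent was added and fluorescence read 1hr later as the viability measure.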

[17] = molecular target: Nuclear receptor subfamily 1 group I member 2 (Homo sapiens) (UniProt O75469); assay: Human pregnane X receptor (PXR) small molecule agonists, qHTS assay (AID 1346982); further: nearly all actives have a fitted effect of over 35% in size; further: potency means the concentration at half of the fitted maximal effect
Procedure, shortened: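 PXR-Luc HepG2 cells (CYP3A4 promoter-driven luciferase) were seeded in medium with 5% charcoal-stripped FBS, left 5 hr at 37 C, then exposed to compounds in DMSO for 24 hr. Luminescence was read after ONE-Glo addition.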

[18] = molecular target: Nuclear receptor subfamily 1 group I member 2 (Rattus norvegicus) (UniProt Q9R1A7); assay: Rat pregnane X receptor (rPXR) activation by small molecules, qHTS assay (AID 1346983); conditions: rPXR luciferase reporter cells, One-Glo luminescence, 24 h; max activation: stronger effect = higher value; further: nearly all actives have a fitted effect of over 20% in size
Procedure, shortened: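 Luminescent readout (One-Glo luciferase, 30 min room temperature) followed 24 hr compound treatment at 37 C of rPXR cells plated 2,000 per well and preincubated 5hr; qHTS format with compounds delivered in DMSO.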

[19] = molecular target: Nuclear receptor subfamily 1 group I member 2 (Homo sapiens) (UniProt O75469); assay: CYP3A4 induction through human pregnane X receptor (PXR) by small molecules, qHTS assay (AID 1346984); further: nearly all actives have a fitted effect of over 40% in size
Procedure, shortened: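 DPX-2 cells (HepG2 co-transfected with PXR and CYP3A4 promoter-luciferase) treated with compounds 24 h at 37C; luciferin-IPA CYP3A4 substrate 3uM final added for 3 h, then One-Glo; luminescence read. qHTS format.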

[20] = molecular target: Nuclear receptor subfamily 1 group I member 2 (Homo sapiens) (UniProt O75469); assay: Human pregnane X receptor (PXR) activation by small molecules, qHTS assay (AID 1346985); further: nearly all actives have a fitted effect of over 40% in size
Procedure, shortened: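 DPX-2 cells (HepG2 co-transfected with a PXR response element and a CYP3A4-promoter luciferase construct) were seeded at 2,000 per well, rested 5 hr at 37C, then exposed to DMSO-dissolved compounds for 24 hr. Activation was read as luciferase luminescence.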
On the % scale 0 is the no-effect control and ±100 the full control effect.

Sequence of Nuclear receptor subfamily 1 group I member 2 (Homo sapiens) (O75469 whole entry, looked up): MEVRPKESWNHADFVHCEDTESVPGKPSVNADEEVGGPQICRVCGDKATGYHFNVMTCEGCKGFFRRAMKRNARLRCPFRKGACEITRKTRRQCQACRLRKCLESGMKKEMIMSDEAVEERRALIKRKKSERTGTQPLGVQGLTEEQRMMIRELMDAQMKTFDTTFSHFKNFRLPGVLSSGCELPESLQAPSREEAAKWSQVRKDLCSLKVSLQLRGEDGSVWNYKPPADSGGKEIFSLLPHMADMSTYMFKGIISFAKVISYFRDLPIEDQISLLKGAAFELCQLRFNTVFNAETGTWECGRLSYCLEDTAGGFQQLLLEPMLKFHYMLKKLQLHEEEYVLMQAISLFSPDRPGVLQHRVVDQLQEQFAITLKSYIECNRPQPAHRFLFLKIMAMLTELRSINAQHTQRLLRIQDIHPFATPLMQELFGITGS
Sequence of Thyrotropin-releasing hormone receptor (Homo sapiens) (P34981 whole entry, looked up): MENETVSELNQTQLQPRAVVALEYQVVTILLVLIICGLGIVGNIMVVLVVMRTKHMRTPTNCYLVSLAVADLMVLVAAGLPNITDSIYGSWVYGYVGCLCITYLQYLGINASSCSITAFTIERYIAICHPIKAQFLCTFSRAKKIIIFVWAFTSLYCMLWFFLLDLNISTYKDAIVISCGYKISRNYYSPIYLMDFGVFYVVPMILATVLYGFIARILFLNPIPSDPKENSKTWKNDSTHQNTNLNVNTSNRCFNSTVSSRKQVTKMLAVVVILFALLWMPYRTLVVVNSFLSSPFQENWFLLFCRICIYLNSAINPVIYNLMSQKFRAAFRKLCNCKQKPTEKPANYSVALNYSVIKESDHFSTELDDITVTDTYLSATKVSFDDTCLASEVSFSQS
Sequence of Acetylcholinesterase (Homo sapiens) (P22303 whole entry, looked up): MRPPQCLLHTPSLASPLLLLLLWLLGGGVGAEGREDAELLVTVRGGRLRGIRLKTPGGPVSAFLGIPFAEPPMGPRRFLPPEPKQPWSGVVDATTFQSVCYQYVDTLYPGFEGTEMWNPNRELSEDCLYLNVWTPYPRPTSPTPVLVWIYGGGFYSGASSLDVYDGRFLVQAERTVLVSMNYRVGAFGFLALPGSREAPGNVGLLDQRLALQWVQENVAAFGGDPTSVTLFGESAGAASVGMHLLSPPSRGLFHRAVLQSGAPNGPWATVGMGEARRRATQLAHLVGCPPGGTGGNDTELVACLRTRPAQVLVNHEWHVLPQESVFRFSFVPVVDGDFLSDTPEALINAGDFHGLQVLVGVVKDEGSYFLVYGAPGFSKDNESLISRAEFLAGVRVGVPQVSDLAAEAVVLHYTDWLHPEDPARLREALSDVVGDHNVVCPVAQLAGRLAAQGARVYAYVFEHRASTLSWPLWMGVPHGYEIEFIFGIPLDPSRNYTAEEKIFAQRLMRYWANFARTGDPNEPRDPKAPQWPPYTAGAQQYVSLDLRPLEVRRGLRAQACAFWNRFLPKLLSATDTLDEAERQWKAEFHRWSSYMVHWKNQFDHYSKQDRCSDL
Sequence of Progesterone receptor (Homo sapiens) (P06401 whole entry, looked up): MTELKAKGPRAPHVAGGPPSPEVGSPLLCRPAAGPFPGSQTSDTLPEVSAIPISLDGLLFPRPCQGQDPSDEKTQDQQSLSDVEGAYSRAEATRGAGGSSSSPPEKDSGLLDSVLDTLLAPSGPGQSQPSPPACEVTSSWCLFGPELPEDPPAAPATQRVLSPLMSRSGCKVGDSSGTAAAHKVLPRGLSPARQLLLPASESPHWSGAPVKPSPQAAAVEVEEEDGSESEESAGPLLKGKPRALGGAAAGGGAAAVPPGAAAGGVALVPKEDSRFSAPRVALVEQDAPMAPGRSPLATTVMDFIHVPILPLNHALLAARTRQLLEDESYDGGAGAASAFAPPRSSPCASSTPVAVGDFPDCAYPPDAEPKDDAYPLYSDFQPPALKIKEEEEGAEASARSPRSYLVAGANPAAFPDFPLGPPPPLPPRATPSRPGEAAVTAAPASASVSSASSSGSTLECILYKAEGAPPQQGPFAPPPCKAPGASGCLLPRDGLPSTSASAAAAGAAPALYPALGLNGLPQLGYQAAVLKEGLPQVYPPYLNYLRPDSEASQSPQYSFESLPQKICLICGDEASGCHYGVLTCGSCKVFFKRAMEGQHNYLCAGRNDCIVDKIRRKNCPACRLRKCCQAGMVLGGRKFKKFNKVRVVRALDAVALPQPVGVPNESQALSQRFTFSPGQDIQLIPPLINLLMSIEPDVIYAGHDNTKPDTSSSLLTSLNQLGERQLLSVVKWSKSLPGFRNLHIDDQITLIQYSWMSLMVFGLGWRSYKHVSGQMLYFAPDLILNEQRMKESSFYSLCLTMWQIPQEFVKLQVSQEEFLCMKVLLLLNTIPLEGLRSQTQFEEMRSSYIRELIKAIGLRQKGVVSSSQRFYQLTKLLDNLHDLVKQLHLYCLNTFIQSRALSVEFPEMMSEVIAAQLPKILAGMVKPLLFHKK
Sequence of Nuclear receptor subfamily 1 group I member 2 (Rattus norvegicus) (Q9R1A7 whole entry, looked up): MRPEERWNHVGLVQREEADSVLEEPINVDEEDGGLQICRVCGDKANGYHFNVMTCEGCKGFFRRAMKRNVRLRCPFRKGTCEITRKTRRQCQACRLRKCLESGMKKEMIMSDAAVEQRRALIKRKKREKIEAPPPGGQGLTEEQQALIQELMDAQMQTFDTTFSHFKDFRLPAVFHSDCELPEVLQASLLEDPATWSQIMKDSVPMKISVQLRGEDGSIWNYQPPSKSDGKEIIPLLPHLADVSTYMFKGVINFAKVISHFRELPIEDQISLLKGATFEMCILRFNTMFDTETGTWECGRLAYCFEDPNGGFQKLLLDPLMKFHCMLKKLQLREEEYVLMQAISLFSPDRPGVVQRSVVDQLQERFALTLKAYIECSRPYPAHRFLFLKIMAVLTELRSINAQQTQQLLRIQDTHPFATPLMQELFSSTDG

CCCCc1c(C)nc(NCC)[nH]c1=O
inactive: Potency [1] | Potency [2] | Potency [3] | Potency [4] | Potency [5] | outcome [6] | outcome [7] | outcome [8] | outcome [9] | Potency [10] | Potency [11] | Potency [12] | Potency [13] | Potency [14]

CN/C(=N\[N+](=O)[O-])NCC1CCOC1 (stereo not drawn)
inactive: Potency [15] | Potency [3] | Potency [4] | Potency [5] | outcome [6] | outcome [7] | outcome [8] | outcome [9] | Potency [10] | Potency [11] | Potency [16] | Potency [12] | Potency [13]

[O]=[Cd]
inactive: Potency [1] | Potency [2] | Potency [3] | Potency [4] | Potency [5] | outcome [6] | outcome [7] | outcome [8] | outcome [9] | Potency [10] | Potency [11] | Potency [12] | Potency [13] | Potency [17] | max activation [18] 0.414% | Potency [19] | Potency [20] | Potency [14]

CC1(C)COP(Oc2ccccc2)OC1
inactive: Potency [15] | Potency [3] | Potency [4] | Potency [5] | outcome [6] | outcome [7] | outcome [8] | outcome [9] | Potency [11] | Potency [12] | Potency [13] | Potency [17] | Potency [14]

c1coc(-c2nc3ccccc3[nH]2)c1
active: Potency [17] 3.44 µM
inactive: Potency [1] | Potency [2] | Potency [3] | Potency [4] | outcome [6] | outcome [7] | outcome [9] | Potency [10] | Potency [11] | Potency [16] | Potency [12] | Potency [13] | Potency [14]

C[C@]1(O)CC[C@H]2[C@@H]3CCC4=CC(=O)CC[C@]4(C)[C@@]3(F)[C@@H](O)C[C@@]21C
active: Potency [17] 48.9 µM
inactive: Potency [15] | Potency [3] | outcome [6] | outcome [7] | Potency [10] | Potency [11] | Potency [16] | Potency [12] | Potency [13] | Potency [14]

O=P(O)(Oc1ccccc1)Oc1ccccc1
inactive: Potency [15] | Potency [3] | Potency [4] | Potency [5] | outcome [6] | outcome [7] | outcome [8] | Potency [10] | Potency [11] | Potency [12] | Potency [17] | Potency [14]

COC(=O)C(C)Oc1ccc(Oc2ccc(Cl)cc2Cl)cc1 (stereo not drawn)
inactive: Potency [15] | Potency [3] | Potency [5] | outcome [6] | outcome [7] | Potency [10] | Potency [11] | Potency [16] | Potency [12] | Potency [13] | Potency [17] | Potency [14]

OC(c1ccccc1)(c1ccccc1)C1CCNCC1
inactive: Potency [15] | Potency [3] | Potency [4] | Potency [5] | outcome [6] | outcome [7] | Potency [10] | Potency [11] | Potency [16] | Potency [12] | Potency [13] | Potency [17] | max activation [18] -4.65% | Potency [19] | Potency [20] | Potency [14]

From PubChem BioAssay (Tox21)
